Laboratory results taken from the supplement of paper PMC10849652.
The full data set covers some 7,900 targets. This sample favours those with a hit. About 0.6% of all pairs of compound and target were hits.

Each target was assayed with c1ccc([C@@H]2C[C@H]2NC2CCNCC2)cc1 (assay: log2 fold change, soluble protein after heating vs DMSO (PISA); higher = thermal stabilisation; K562 cells, 10 uM, 30 min; active = over 0.2 and 3.5 SD of the protein, either way, in both replicates (recomputed)).
Method in brief: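 Aliquots of K562 cells (2×10^6 cells/mL) treated with 10 μM compound for 30 min were heated for 3 min over 48°C-58°C. After pooling and extraction in PBS with 0.5% NP-40 at 4°C, soluble protein from a 21,000xg, 90 min spin was quantified by TMTpro 16plex LC-MS/MS with channel sums equalised. Thermal stability is expressed against control samples, from duplicates, as a log2 fold change.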

Sequence of UniProt Q9Y5Z9 (Q9Y5Z9 whole entry, looked up): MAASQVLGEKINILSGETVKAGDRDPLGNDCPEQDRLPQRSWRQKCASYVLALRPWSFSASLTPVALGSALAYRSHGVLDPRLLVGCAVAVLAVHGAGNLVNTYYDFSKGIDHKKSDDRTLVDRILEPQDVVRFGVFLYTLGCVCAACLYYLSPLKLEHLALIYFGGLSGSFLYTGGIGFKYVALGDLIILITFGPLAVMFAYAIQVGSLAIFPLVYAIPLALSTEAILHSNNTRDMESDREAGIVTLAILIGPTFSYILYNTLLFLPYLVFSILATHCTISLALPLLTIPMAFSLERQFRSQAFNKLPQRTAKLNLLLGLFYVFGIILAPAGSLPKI
Sequence of UniProt O75717 (O75717 whole entry, looked up): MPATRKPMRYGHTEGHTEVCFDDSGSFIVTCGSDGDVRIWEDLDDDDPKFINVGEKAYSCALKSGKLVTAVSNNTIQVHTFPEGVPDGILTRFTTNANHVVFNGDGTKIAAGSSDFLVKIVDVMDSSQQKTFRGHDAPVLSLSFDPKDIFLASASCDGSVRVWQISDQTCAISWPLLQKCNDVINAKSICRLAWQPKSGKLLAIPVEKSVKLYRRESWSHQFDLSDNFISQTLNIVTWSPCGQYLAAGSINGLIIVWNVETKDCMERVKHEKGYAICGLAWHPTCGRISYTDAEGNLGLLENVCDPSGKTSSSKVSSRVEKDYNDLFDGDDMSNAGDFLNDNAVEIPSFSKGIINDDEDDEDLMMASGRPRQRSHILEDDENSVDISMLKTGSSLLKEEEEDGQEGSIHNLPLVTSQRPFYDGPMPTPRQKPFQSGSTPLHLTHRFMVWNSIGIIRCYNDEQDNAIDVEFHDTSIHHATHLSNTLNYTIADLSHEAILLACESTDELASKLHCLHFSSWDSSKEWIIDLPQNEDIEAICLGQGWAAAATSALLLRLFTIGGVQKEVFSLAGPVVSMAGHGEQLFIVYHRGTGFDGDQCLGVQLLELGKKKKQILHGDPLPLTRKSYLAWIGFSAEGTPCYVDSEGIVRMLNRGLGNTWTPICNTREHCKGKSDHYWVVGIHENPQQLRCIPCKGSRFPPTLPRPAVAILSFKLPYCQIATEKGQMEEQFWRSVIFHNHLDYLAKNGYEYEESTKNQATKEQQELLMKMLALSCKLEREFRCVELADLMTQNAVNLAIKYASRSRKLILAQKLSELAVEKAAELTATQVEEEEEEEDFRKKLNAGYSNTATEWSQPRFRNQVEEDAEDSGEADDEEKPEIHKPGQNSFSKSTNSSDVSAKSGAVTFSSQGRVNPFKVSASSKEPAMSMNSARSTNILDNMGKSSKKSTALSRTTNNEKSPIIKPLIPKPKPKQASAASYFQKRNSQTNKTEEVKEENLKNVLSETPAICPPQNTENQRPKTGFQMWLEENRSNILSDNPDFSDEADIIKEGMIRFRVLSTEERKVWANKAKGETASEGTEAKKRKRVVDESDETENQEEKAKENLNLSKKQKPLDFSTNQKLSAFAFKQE
Sequence of UniProt Q9H270 (Q9H270 whole entry, looked up): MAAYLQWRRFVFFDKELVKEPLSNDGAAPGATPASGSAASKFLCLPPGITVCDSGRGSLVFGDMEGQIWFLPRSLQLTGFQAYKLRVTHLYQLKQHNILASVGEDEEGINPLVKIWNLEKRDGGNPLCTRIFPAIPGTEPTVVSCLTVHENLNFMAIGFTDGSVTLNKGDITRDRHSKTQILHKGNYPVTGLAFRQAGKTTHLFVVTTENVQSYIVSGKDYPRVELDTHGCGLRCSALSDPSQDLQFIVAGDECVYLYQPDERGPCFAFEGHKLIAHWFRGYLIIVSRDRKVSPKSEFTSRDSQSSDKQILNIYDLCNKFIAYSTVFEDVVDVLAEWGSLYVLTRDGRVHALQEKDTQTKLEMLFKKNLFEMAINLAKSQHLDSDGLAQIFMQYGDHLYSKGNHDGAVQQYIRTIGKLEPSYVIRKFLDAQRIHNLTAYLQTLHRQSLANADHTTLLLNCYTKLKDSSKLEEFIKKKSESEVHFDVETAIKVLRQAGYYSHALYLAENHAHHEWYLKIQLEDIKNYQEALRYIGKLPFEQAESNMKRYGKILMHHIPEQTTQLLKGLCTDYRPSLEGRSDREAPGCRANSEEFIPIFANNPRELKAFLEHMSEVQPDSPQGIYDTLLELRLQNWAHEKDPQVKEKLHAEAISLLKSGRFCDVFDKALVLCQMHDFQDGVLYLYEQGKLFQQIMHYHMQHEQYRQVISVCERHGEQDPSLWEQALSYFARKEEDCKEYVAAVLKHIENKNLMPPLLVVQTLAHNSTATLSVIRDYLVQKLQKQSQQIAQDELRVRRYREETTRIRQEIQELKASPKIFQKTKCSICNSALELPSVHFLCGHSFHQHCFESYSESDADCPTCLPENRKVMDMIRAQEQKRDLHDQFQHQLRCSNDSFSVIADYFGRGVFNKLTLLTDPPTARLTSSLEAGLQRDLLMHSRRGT
Sequence of UniProt O15213 (O15213 whole entry, looked up): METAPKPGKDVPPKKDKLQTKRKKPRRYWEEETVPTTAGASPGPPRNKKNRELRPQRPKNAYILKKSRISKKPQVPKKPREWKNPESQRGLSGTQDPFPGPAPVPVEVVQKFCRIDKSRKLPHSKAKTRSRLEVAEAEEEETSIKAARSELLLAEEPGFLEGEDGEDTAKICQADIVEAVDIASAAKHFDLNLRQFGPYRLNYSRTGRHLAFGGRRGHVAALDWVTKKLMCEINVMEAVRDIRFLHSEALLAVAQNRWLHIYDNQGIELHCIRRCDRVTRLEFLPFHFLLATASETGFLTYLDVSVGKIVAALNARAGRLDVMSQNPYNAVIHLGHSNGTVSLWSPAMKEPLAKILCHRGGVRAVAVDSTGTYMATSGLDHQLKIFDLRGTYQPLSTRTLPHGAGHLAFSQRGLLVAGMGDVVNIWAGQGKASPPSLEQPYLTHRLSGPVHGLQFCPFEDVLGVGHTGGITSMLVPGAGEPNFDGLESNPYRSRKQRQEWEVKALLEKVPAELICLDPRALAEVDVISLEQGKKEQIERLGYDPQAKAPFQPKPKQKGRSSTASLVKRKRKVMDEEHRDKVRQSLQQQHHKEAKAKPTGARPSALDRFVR
Sequence of UniProt Q9Y6I4 (Q9Y6I4 whole entry, looked up): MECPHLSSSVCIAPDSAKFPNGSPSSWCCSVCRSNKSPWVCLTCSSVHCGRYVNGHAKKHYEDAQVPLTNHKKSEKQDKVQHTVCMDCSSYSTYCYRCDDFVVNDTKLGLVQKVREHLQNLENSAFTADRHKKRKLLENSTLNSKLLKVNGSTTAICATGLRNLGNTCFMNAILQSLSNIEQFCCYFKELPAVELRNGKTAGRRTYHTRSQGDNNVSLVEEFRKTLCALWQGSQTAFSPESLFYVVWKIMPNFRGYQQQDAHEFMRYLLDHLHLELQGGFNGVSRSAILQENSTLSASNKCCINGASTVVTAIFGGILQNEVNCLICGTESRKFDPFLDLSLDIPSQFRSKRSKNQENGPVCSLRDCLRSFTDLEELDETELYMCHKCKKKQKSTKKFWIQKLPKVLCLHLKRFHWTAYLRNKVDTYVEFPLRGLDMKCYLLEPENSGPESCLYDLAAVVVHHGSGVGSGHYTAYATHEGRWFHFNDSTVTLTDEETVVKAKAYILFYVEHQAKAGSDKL
Sequence of UniProt Q13263 (Q13263 whole entry, looked up): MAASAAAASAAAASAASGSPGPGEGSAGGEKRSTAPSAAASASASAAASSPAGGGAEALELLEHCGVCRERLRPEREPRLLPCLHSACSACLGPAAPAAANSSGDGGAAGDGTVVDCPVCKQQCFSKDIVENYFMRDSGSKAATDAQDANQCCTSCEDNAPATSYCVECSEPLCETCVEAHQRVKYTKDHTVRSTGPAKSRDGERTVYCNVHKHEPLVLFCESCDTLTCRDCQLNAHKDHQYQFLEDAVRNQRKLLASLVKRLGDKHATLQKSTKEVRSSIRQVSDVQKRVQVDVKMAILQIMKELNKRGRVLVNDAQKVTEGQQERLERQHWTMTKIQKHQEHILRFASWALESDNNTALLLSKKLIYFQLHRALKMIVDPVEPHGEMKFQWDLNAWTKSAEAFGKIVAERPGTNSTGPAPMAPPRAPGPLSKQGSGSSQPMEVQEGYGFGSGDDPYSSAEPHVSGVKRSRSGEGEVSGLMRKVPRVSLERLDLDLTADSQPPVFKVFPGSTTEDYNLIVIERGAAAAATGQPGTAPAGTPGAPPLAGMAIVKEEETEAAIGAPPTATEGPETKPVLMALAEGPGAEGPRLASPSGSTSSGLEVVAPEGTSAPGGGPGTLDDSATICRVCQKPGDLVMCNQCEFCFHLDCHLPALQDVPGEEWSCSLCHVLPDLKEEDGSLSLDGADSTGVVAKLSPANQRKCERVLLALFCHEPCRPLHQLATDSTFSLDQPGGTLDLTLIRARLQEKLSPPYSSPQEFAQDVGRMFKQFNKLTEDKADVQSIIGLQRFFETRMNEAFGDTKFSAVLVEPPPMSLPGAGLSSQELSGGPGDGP
Sequence of UniProt Q6VEQ5 (Q6VEQ5 whole entry, looked up): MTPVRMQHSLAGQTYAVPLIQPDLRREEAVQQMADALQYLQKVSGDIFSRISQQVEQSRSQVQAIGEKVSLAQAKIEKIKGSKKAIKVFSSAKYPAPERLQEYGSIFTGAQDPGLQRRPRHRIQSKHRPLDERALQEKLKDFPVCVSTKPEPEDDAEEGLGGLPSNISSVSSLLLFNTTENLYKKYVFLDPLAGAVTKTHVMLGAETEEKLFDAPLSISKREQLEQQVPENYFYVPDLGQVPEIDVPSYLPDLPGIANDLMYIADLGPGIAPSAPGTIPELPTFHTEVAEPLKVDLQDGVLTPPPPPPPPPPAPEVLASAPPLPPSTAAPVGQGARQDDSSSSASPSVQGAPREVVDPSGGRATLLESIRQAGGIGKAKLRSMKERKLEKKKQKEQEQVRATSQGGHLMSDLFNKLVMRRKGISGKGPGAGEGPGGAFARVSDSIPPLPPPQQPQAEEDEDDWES
Sequence of UniProt P02585 (P02585 whole entry, looked up): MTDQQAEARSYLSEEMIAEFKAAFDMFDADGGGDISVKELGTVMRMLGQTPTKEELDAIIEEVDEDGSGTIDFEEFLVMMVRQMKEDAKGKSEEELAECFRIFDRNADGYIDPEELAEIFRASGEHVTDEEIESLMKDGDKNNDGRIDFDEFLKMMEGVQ

Target	log2 fold change
VPS51 (UniProt Q9UID3)	-0.044 (inactive)
VPS11 (UniProt Q9H270)	-0.047 (inactive)
VPS41 (UniProt P49754)	-0.052 (inactive)
UBIAD1 (UniProt Q9Y5Z9)	0.093 (inactive)
WDR41 (UniProt Q9HAD4)	0.055 (inactive)
WDR46 (UniProt O15213)	-0.005 (inactive)
UBE4A isoform 2 (UniProt Q14139)	0.081 (inactive)
WASH2P (UniProt Q6VEQ5)	0.027 (inactive)
TPP1 (UniProt O14773)	-0.067 (inactive)
USP9X (UniProt Q93008)	-0.007 (inactive)
XPO6 (UniProt Q96QU8)	-0.072 (inactive)
WDR61 (UniProt Q9GZS3)	0.012 (inactive)
WDHD1 (UniProt O75717)	0.015 (inactive)
TMEM164 (UniProt Q5U3C3)	0.068 (inactive)
UTP14A (UniProt Q9BVJ6)	0.029 (inactive)
TRAPPC2L (UniProt Q9UL33)	0.038 (inactive)
UBXN10 (UniProt Q96LJ8)	0.063 (inactive)
UBE2D1 (UniProt P51668)	-0.035 (inactive)
TUT4 (UniProt Q5TAX3)	0.153 (inactive)
USP3 (UniProt Q9Y6I4)	-0.025 (inactive)
TNNC2 (UniProt P02585)	0.031 (inactive)
UBE2S (UniProt Q16763)	0.013 (inactive)
VRK2 (UniProt Q86Y07)	-0.083 (inactive)
TRIM28 (UniProt Q13263)	0.009 (inactive)
